Data from PubChem BioAssay (NCI).
This is part of a sample that, as a whole, favours compounds with a hit. Of some 79,000 tested, about 15% had one in any assay. Calls of active or inactive are those of the source. Rule as the data show it: active = growth inhibition above about 70%; inactive = the rest.

Columns and labels:
[1] = NCI Yeast Anticancer Drug Screen. Data for the rad52 strain (AID 147);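 also: 0% = growth of vehicle-treated control cultures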; details: S. cerevisiae rad52 mutant growth inhibition, stronger effect = higher value
How it was run: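 Compounds are applied to a genetically defined yeast strain lacking normal DNA damage repair, and inhibition of growth is expressed relative to cultures given vehicle only.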

[2] = NCI Yeast Anticancer Drug Screen. Data for the wt1 strain (AID 149);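 also: 0% = growth of vehicle-treated wt1 cultures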; details: S. cerevisiae wt1 strain (SPY 50644) growth inhibition, stronger effect = higher value
How it was run: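 Yeast wt1 strain exposed to compounds; growth inhibition measured relative to vehicle-treated controls.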

[3] = NCI Yeast Anticancer Drug Screen. Data for the rad50EPP+ strain (AID 151);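 also: 0% = growth of vehicle-treated control cultures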; details: S. cerevisiae rad50 mutant strain, stronger effect = higher value
How it was run: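 Compounds were applied to the rad50EPP+ yeast strain, which bears a defined DNA repair alteration, and growth inhibition was determined relative to vehicle-treated cultures.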

[4] = NCI Yeast Anticancer Drug Screen. Data for the mgt1 strain (AID 153); details: S. cerevisiae mgt1 mutant growth inhibition, stronger effect = higher value
How it was run: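 Strain: mgt1 yeast, one of a set carrying defined DNA damage repair or cell cycle control alterations. Compound-treated growth compared with vehicle.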

[5] = NCI Yeast Anticancer Drug Screen. Data for the rad50 strain (AID 155);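 also: 0% = growth of vehicle-only cultures of the same strain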; details: S. cerevisiae rad50 strain growth inhibition, stronger effect = higher value
How it was run: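 Yeast carrying a defined DNA repair defect were exposed to test compounds, and growth was compared with vehicle-treated controls to give percent inhibition.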

[6] = NCI Yeast Anticancer Drug Screen. Data for the rad14 strain (AID 159);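 also: 0% = growth of vehicle-treated control cultures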; details: S. cerevisiae rad14 strain growth inhibition, stronger effect = higher value
How it was run: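 Yeast cells carrying a defined DNA-repair defect were exposed to compounds, and growth inhibition was calculated relative to vehicle-treated control cultures.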

[7] = NCI Yeast Anticancer Drug Screen. Data for the sgs1 mgt1 strain (AID 161);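 also: 0% = growth of cultures given vehicle only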; details: S. cerevisiae sgs1 mgt1 strain, stronger effect = higher value
How it was run: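 Test agents were incubated with a DNA-repair-mutant yeast strain. Growth was then read and compared against vehicle-treated controls.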

[8] = NCI Yeast Anticancer Drug Screen. Data for the CLN2oe strain (AID 163);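 also: 0% = growth of vehicle-only control cultures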; details: S. cerevisiae CLN2oe strain, stronger effect = higher value
How it was run: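 Growth of a genetically modified yeast strain is measured after compound exposure and compared with cultures given vehicle alone.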

[9] = NCI Yeast Anticancer Drug Screen. Data for the cln2 rad14 strain (AID 165);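 also: 0% = growth equal to vehicle treated cultures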; details: S. cerevisiae cln2 rad14 strain, stronger effect = higher value
How it was run: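 Compounds are applied to the cln2 rad14 yeast strain, and growth is then compared with that of vehicle-treated cultures to give inhibition.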

[10] = NCI Yeast Anticancer Drug Screen. Data for the bub3 strain (AID 167); details: S. cerevisiae bub3 mutant strain, stronger effect = higher value
How it was run: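 Compounds were applied to a genetically altered yeast strain carrying a cell-cycle control defect. Growth inhibition was scored against vehicle-treated controls.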

[11] = NCI Yeast Anticancer Drug Screen. Data for the wt2 strain (AID 169);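 also: 0% = growth of vehicle-treated yeast cultures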; details: S. cerevisiae wt2 strain growth inhibition, stronger effect = higher value
How it was run: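 This strain belongs to a panel of yeast strains with defined genetic alterations in DNA damage repair or cell cycle control. Compounds are applied, and growth inhibition is measured against vehicle-treated cultures.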

[12] = NCI Yeast Anticancer Drug Screen. Data for the mlh1 strain (AID 171);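 also: 0% = growth of vehicle-treated control cultures of the same strain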; details: S. cerevisiae mlh1 strain growth inhibition, stronger effect = higher value
How it was run: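 Growth of the mutant yeast strain after compound exposure, expressed as inhibition relative to vehicle-only controls.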

[13] = NCI Yeast Anticancer Drug Screen. Data for the sgs1 strain (AID 173);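 also: 0% = growth of vehicle-only control cultures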; details: S. cerevisiae sgs1 mutant, stronger effect = higher value
How it was run: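 Growth of a yeast strain bearing a defined genetic alteration is measured after compound treatment. Inhibition is expressed relative to vehicle-only controls.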

[14] = NCI Yeast Anticancer Drug Screen. Data for the mlh1 rad18 strain (AID 175); details: S. cerevisiae mlh1 rad18 strain growth inhibition, stronger effect = higher value
How it was run: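 Read-out is yeast growth inhibition, calculated against vehicle-only controls. The compound was applied to a strain engineered with DNA damage repair alterations.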

[15] = NCI Yeast Anticancer Drug Screen. Data for the rad18 strain (AID 177); details: S. cerevisiae rad18 mutant growth inhibition, stronger effect = higher value
How it was run: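 Growth of the mutant yeast strain after compound exposure, normalised to vehicle-only cultures.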

[16] = NCI Yeast Anticancer Drug Screen. Data for the mec2-1 strain (AID 157); details: S. cerevisiae mec2-1 strain, stronger effect = higher value
How it was run: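 Strain: mec2-1 (DNA repair/cell cycle alteration). Compound exposure, then growth measured; inhibition expressed relative to vehicle.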

[17] = at 5.0 µM (retest, dose inferred, filed as 0.5)
[18] = at 50.0 µM (retest, dose inferred, filed as 5.0)

Measured: growth inhibition

COC(=O)/C=C(/C(=O)OC)C(Cl)(Cl)Cl
active: [1]; at 33.0 µM 97% | [1]; at 100.0 µM 100% | [2]; at 33.0 µM 84% | [2]; at 100.0 µM 100% | [3]; at 100.0 µM 84% | [4]; at 100.0 µM 99% | [5]; at 33.0 µM 93% | [5]; [18] 88% | [5]; at 100.0 µM 99% | [6]; at 33.0 µM 96% | [6]; at 100.0 µM 100% | [7]; [18] 97% | [7]; at 50.0 µM 79.9% | [8]; at 100.0 µM 99% | [9]; [18] 95% | [10]; at 33.0 µM 81% | [10]; [18] 94% | [10]; at 100.0 µM 100% | [11]; at 33.0 µM 99% | [11]; at 100.0 µM 100% | [12]; at 33.0 µM 84% | [12]; at 100.0 µM 99% | [13]; at 33.0 µM 97% | [13]; at 100.0 µM 100% | [14]; [17] 70% | [14]; [18] 97% | [15]; at 3.7 µM 87% | [15]; at 11.0 µM 95% | [15]; at 33.0 µM 98% | [15]; at 100.0 µM 99%
inactive: [1]; at 1.2 µM -32% | [1]; at 3.7 µM 7% | [1]; at 11.0 µM 47% | [2]; at 1.2 µM -1% | [2]; at 3.7 µM 4% | [2]; at 11.0 µM 34% | [3]; at 1.2 µM 4% | [3]; at 3.7 µM -9% | [3]; at 11.0 µM 24% | [3]; at 33.0 µM 61% | [4]; at 1.2 µM 3% | [4]; at 3.7 µM -3% | [4]; at 11.0 µM 5% | [4]; at 33.0 µM 59% | [5]; at 1.2 µM 1% | [5]; at 3.7 µM 4% | [5]; [17] 14% | [5]; at 11.0 µM 33% | [5]; at 50.0 µM 44.8% | [6]; at 1.2 µM 6% | [6]; at 3.7 µM 18% | [6]; at 11.0 µM 64% | [7]; [17] 23% | [8]; at 1.2 µM -5% | [8]; at 3.7 µM -3% | [8]; at 11.0 µM 2% | [8]; at 33.0 µM 45% | [9]; [17] 9% | [9]; at 50.0 µM 67.5% | [10]; at 1.2 µM -4% | [10]; at 3.7 µM 6% | [10]; [17] -3% | [10]; at 11.0 µM 23% | [10]; at 50.0 µM -0.7% | [11]; at 1.2 µM -1% | [11]; at 3.7 µM 8% | [11]; at 11.0 µM 33% | [12]; at 1.2 µM -3% | [12]; at 3.7 µM 2% | [12]; at 11.0 µM 5% | [13]; at 1.2 µM 6% | [13]; at 3.7 µM 14% | [13]; at 11.0 µM 69% | [14]; at 50.0 µM 40.9% | [15]; at 1.2 µM 38%

CCCCCCCCCCCCCCCCOP(=O)(O)OCC(N)C(=O)O (stereo not drawn)
inactive: [1]; at 1.2 µM -2% | [1]; at 3.7 µM 5% | [1]; at 11.0 µM 54% | [2]; at 1.2 µM -19% | [2]; at 3.7 µM -22% | [2]; at 11.0 µM 39% | [3]; at 1.2 µM -17% | [3]; at 3.7 µM -4% | [4]; at 1.2 µM -1% | [4]; at 3.7 µM 5% | [4]; at 11.0 µM 52% | [5]; at 1.2 µM -20% | [5]; at 3.7 µM -6% | [5]; [17] -25% | [5]; at 11.0 µM 42% | [16]; at 1.2 µM 6% | [16]; at 3.7 µM 3% | [16]; [17] 12% | [16]; at 11.0 µM 50% | [7]; [17] -13% | [8]; at 1.2 µM 6% | [8]; at 3.7 µM -10% | [8]; at 11.0 µM -3% | [9]; [17] 6% | [10]; at 1.2 µM -13% | [10]; at 3.7 µM -29% | [10]; [17] -14% | [10]; at 11.0 µM 34% | [12]; at 1.2 µM -23% | [12]; at 3.7 µM -11% | [12]; at 11.0 µM 53% | [13]; at 1.2 µM 14% | [13]; at 3.7 µM 1% | [13]; at 11.0 µM 51% | [14]; [17] -26% | [15]; at 1.2 µM -25% | [15]; at 3.7 µM -11% | [15]; at 11.0 µM 40%
active: [1]; at 33.0 µM 98% | [1]; at 100.0 µM 98% | [2]; at 33.0 µM 98% | [2]; at 100.0 µM 97% | [3]; at 11.0 µM 80% | [3]; at 33.0 µM 98% | [3]; at 100.0 µM 98% | [4]; at 33.0 µM 97% | [4]; at 100.0 µM 97% | [5]; at 33.0 µM 97% | [5]; [18] 98% | [5]; at 50.0 µM 98.4% | [5]; at 100.0 µM 97% | [16]; at 33.0 µM 98% | [16]; [18] 99% | [16]; at 50.0 µM 98.2% | [16]; at 100.0 µM 97% | [7]; [18] 99% | [7]; at 50.0 µM 98.8% | [8]; at 33.0 µM 94% | [8]; at 100.0 µM 97% | [9]; [18] 99% | [9]; at 50.0 µM 98% | [10]; at 33.0 µM 98% | [10]; [18] 99% | [10]; at 50.0 µM 98.8% | [10]; at 100.0 µM 98% | [12]; at 33.0 µM 97% | [12]; at 100.0 µM 97% | [13]; at 33.0 µM 98% | [13]; at 100.0 µM 98% | [14]; [18] 99% | [14]; at 50.0 µM 98.2% | [15]; at 33.0 µM 97% | [15]; at 100.0 µM 97%

CCCCCCCCCCCC1N=C(N)NC(CCCO)=C1C(=O)OC (stereo not drawn)
inactive: [1]; at 1.2 µM 5% | [2]; at 1.2 µM 15% | [3]; at 1.2 µM 32% | [5]; at 1.2 µM 28% | [5]; [17] 28% | [16]; at 1.2 µM 12% | [16]; [17] 7%
active: [1]; at 3.7 µM 99% | [1]; at 11.0 µM 99% | [1]; at 33.0 µM 99% | [1]; at 100.0 µM 99% | [2]; at 3.7 µM 99% | [2]; at 11.0 µM 99% | [2]; at 33.0 µM 99% | [2]; at 100.0 µM 99% | [3]; at 3.7 µM 81% | [3]; at 11.0 µM 99% | [3]; at 33.0 µM 99% | [3]; at 100.0 µM 98% | [5]; at 3.7 µM 99% | [5]; at 11.0 µM 99% | [5]; at 33.0 µM 99% | [5]; [18] 100% | [5]; at 50.0 µM 89.2% | [5]; at 100.0 µM 99% | [16]; at 3.7 µM 99% | [16]; at 11.0 µM 99% | [16]; at 33.0 µM 99% | [16]; [18] 99% | [16]; at 50.0 µM 91.8%
